Compound activity: PubChem, National Center for Advancing Translational Sciences (NCATS)
RORg inh = qHTS for inhibitors of ROR gamma transcriptional activity | Drosophila S2 Gal4-RORgamma UAS-luciferase reporter, 20 h | Potency, µM (titrated, usually from 53.6 µM), most hits filed as inhibitors | AID 2551, 2010 | Nuclear receptor ROR-gamma (Mus musculus), P51450 | 310,000 tested, 5.4% active; further: nearly all actives have a fitted effect of over 60% in size
Target sequence (P51450 whole entry, looked up, the tested form may be a part): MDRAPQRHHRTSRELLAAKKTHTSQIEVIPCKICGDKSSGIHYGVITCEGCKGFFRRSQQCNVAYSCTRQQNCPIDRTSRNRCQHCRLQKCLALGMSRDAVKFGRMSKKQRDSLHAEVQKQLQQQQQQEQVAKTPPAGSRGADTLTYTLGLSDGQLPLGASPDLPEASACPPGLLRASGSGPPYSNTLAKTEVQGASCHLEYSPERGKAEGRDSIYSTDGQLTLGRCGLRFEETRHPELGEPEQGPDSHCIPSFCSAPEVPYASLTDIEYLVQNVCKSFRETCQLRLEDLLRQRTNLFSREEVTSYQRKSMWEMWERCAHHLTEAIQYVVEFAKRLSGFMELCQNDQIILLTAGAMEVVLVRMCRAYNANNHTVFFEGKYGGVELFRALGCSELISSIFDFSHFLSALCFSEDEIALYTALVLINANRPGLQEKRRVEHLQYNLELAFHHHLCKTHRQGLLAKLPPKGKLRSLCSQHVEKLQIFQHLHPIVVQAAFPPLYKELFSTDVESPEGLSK
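Stably transfected Drosophila Schneider cells are the test system, with ROR gamma fused to Gal4 and luciferase under UAS control; luminescence is read after 20 hr of 700 uM copper sulfate induction at ambient temperature.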
Giardia killer = Small Molecules that selectively kill Giardia lamblia: qHTS. Giardia lamblia trophozoite viability. activity change, % at 7.66 µM, hits read low. 340,000 tested, 0.15% active; in the data active means activity change below about -80%; inconclusive means between about -30% and that limit;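 further: parasites exposed to compound for two days anaerobically before the ATP read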
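Giardia trophozoites, 100 cells per well, were exposed to compounds for 48 hrs at 37 deg C under anaerobic conditions; viability was then read as ATP content by bioluminescence after 15-30 min at room temperature.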
VP16 counter = VP16 counterscreen qHTS for inhibitors of ROR gamma transcriptional activity | AID 2546, 2010 | Potency, µM (series often up to 53.6 µM), hits mostly inhibitors | Drosophila S2 Gal4-VP16 UAS-luciferase, luminescence, 20 h | 310,000 tested, 3.5% active;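 further: Gal4-VP16 expression switched on by copper sulfate through the metallothionein promoter; nearly all actives have a fitted effect of over 50% in size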
BCR signal inh = qHTS Assay to Find Inhibitors of Chronic Active B-Cell Receptor Signaling | ABC-DLBCL IkBa-CBG/CBR reporter, luminescence ratio, 4 h | Potency, µM (top dose mostly 46.1 µM), usual class: inhibitors | 340,000 tested, 0.05% active | AID 493014, 2011; active means well fitted inhibition curve with a large enough effect in the signal ratio, with a control signal flat, not every such curve was filed as active; inconclusive means small, poorly fitted or top-dose-only effect, or effect the other way, or a change in a side signal; the % refers to the signal ratio
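Cell line TMD8 (human ABC DLBCL), stably expressing tet-inducible CBG68-IkBa fusion and CBR; IMDM/0.5% FBS; cpd up to 46 uM; dox induction, 4 h, 37C/5% CO2; dual luminescence; green/red ratio; MG132 control.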
SW480 rereplic = A quantitative high throughput screen for small molecules that induce DNA re-replication in SW480 colon adenocarcinoma cells. SW480 DNA re-replication, Hoechst DNA content imaging, 48 h. 340,000 tested, 1.8% active. Potency, µM (series often up to 46.1 µM), most hits filed as activators; further: nearly all actives have a fitted effect of over 55% in size
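DNA re-replication was detected as more nuclei of elevated Hoechst intensity after 48 hr exposure to compound (23 nL pinned per well of 250 cells).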
MCF10A rerep = A quantitative high throughput screen for small molecules that induce DNA re-replication in MCF 10a normal breast cells. Potency, µM (series often up to 46.1 µM), hits mostly activators. MCF 10A DNA re-replication, Hoechst nuclear intensity, 48 h. 350,000 tested, 2.9% active; further: nearly all actives have a fitted effect of over 50% in size
Large screens that a line does not name were inactive. Shown are actives, neighbours in structure and some others; about 8.3% of the full set was active somewhere. Unless noted, the call rests on the fitted dose curve; in most records, active means well fitted curve in the direction sought with a large enough effect; inconclusive means small, poorly fitted or top-dose-only effect, or another doubt; inactive means no such curve, though single readings can be large; an effect the other way counts as inactive or inconclusive.

Cc1cc(C)c(COc2ccc(/C=N/n3c(C)n[nH]c3=S)cc2)c(C)c1	RORg inh 2.8µM, VP16 counter 7.1µM, BCR signal inh inconclusive, MCF10A rerep 13µM
COc1ccc(CCNC(=O)c2cc(-c3cccs3)on2)cc1OC	none
CN(CC(=O)Nc1ccccc1Cl)C(=O)Cn1nnc(-c2ccc(F)cc2)n1	BCR signal inh inconclusive (no result: RORg inh, VP16 counter)
COC(Cc1nnc(SC)n1-c1ccccc1)OC	none
COc1cccc(C2C=C(c3ccc(C)c(C)c3)Nc3nnnn32)c1OC (centres undefined)	none (no result: RORg inh, Giardia killer, VP16 counter, SW480 rereplic, MCF10A rerep)
COc1ccc(SN=C2C(C)=CC(=O)C=C2C)cc1	SW480 rereplic inconclusive, MCF10A rerep 26µM
C=C1CCN(C(CC(C)C)C(=O)Nc2nc3ccc(Cl)cc3s2)S(=O)(=O)c2ccccc21 (centres undefined)	none (no result: BCR signal inh, SW480 rereplic, MCF10A rerep)
CS(=O)(=O)N(CC(=O)NCCSCc1c(F)cccc1Cl)c1cccc([N+](=O)[O-])c1	none
CCOC(=O)c1ccc(-c2c(-c3ccc(OC)cc3)oc(=O)c3cc(OC)c(OC)cc23)cc1F	none (no result: RORg inh, VP16 counter)
COc1cc(OC)cc(C(=O)NC(=S)NCCc2ccccc2)c1	RORg inh 0.71µM, VP16 counter 0.63µM, BCR signal inh inconclusive, SW480 rereplic inconclusive
COc1ccc2oc(=O)c(C(=O)Nc3ccccc3O)cc2c1	RORg inh 8.9µM, VP16 counter inconclusive, BCR signal inh inconclusive
CCOc1ccc(C(=O)COC(=O)c2cc([N+](=O)[O-])ccc2N2CCOCC2)cc1	SW480 rereplic 4.11µM, MCF10A rerep inconclusive (no result: RORg inh, VP16 counter)
CS(=O)(=O)N1N=C(c2ccco2)CC1c1ccccc1 (centres undefined)	none
Cc1ccc(S(=O)(=O)c2cn(C)c3cc(N4CCN(C)CC4)c(F)cc3c2=O)c(C)c1	RORg inh inconclusive, VP16 counter inconclusive, SW480 rereplic 1.6µM
COc1cc(/C=C(/C(=O)c2cccs2)c2nc3ccccc3[nH]2)ccc1O	BCR signal inh inconclusive, SW480 rereplic 7.31µM, MCF10A rerep 4.11µM
O=[N+]([O-])c1ccc(NN=Cc2cccc3ccccc23)cc1	SW480 rereplic 1.16µM, MCF10A rerep inconclusive (no result: RORg inh, VP16 counter, BCR signal inh)
CCCCn1c(N)c(N(CCOC)C(=O)c2cc(-c3ccc(F)cc3)nc3ccccc23)c(=O)[nH]c1=O	Giardia killer inconclusive (no result: RORg inh, VP16 counter)
Cc1ccccc1N1CCN(C2CCCN(C(=O)CCc3c(C)noc3C)C2)CC1 (centres undefined)	BCR signal inh inconclusive
CCn1c(=NC(=O)C2COc3ccccc3O2)sc2c(C)ccc(OC)c21 (centres undefined)	VP16 counter inconclusive, MCF10A rerep 16.4µM
CCOC(=O)c1csc(NC(=O)c2cc(OC)c(OC)c(OC)c2)n1	BCR signal inh inconclusive, SW480 rereplic 0.23µM, MCF10A rerep inconclusive
Cc1ccc(-c2cc(C(=O)N/N=C/c3cccnc3)n[nH]2)o1	BCR signal inh inconclusive
CC(=O)Nc1cc2c3c(cccc3c1)-c1ccccc1-2	SW480 rereplic 16.4µM, MCF10A rerep 2.31µM (no result: RORg inh, VP16 counter, BCR signal inh)
Cc1cc(N)n2ncc(-c3ccc(Cl)cc3)c2n1	BCR signal inh inconclusive, MCF10A rerep inconclusive
CON(C)S(=O)(=O)c1ccc2c(c1)N(Cc1ccc(C)cc1)C(=O)C1CCCN21 (centres undefined)	none
CN(CCC#N)C(=S)Nc1ccc(Oc2ccccc2)cc1	none
O=C1C=C(c2ccc3c(c2)OCO3)C[C@@H](c2ccc3c(c2)OCO3)C1	none (no result: RORg inh, VP16 counter)
Cc1nnc(N2C(=O)c3cccc4c([N+](=O)[O-])ccc(c34)C2=O)s1	RORg inh 4µM, VP16 counter 3.2µM, SW480 rereplic inconclusive, MCF10A rerep 23µM
Cc1ccc(N(C(=O)c2csnn2)C(C(=O)NC(C)(C)C)c2ccncc2)cc1 (centres undefined)	SW480 rereplic 18.4µM, MCF10A rerep 9.2µM
O=[N+]([O-])c1ccc(NC(=S)NCCc2ccccc2)cc1	BCR signal inh inconclusive, SW480 rereplic inconclusive, MCF10A rerep inconclusive
COc1ccc(N2C(=O)CC(Sc3nc4ccccc4s3)C2=O)cc1 (centres undefined)	RORg inh 5µM, VP16 counter inconclusive, MCF10A rerep inconclusive
O=C(Nc1ccc(N2CCCCC2)cc1)c1cc([N+](=O)[O-])cc([N+](=O)[O-])c1	Giardia killer inconclusive
COc1ccccc1N1CCN(Cc2cc3c(cc2Br)OCCO3)CC1	none
COc1ccc(/C=N/NC(=S)SC)cc1OC	RORg inh 1.6µM, VP16 counter 3.2µM, BCR signal inh inconclusive
COc1ccc(N2CCCC2=N)c(OC)c1	none
C=CCn1c(C)nnc1SCC(=O)Nc1oc(C)c2c(C)n[nH]c(=O)c12	none (no result: RORg inh, VP16 counter)
Cc1nn(-c2ccccc2)c(C)c1C(=O)NNC(=O)C(F)(F)F	SW480 rereplic inconclusive
S=C(NCCc1ccc(Cl)cc1)NC1CC1	RORg inh 2.5µM, VP16 counter 8.9µM
Clc1ccc2oc(-c3cccnc3NCc3ccccc3)nc2c1	SW480 rereplic inconclusive, MCF10A rerep 16µM
Cc1cc2nc(-c3ccc(SCC(=O)Nc4ccc(S(=O)(=O)N5CCCC5)cc4)nc3)[nH]c2cc1C	RORg inh inconclusive, Giardia killer inconclusive, VP16 counter inconclusive, BCR signal inh inconclusive, SW480 rereplic inconclusive, MCF10A rerep 20.6µM
Cc1ccc2nc3c(cc(C#N)c(=N)n3CC3CCCO3)c(=O)n2c1 (centres undefined)	none (no result: Giardia killer, SW480 rereplic, MCF10A rerep)
CN(C)C(CNC(=O)c1cccc(S(=O)(=O)NCc2ccccc2)c1)c1ccccc1 (centres undefined)	SW480 rereplic 6.51µM, MCF10A rerep inconclusive (no result: RORg inh, VP16 counter)
Cc1ccc(S(=O)(=O)Nc2ccc(O)c3ncccc23)cc1	RORg inh 2.5µM, VP16 counter inconclusive
Oc1c(C(c2ccccn2)N2CCCCC2)cc(Cl)c2cccnc12 (centres undefined)	RORg inh 2.82µM, VP16 counter inconclusive, BCR signal inh inconclusive, SW480 rereplic inconclusive, MCF10A rerep 20.6µM
CCC(NC(=O)Nc1nccs1)(C(F)(F)F)C(F)(F)F	none
Cn1c(N/N=C/c2c[nH]c3ccccc23)nc2ccccc21	RORg inh 1µM, VP16 counter 4µM, BCR signal inh inconclusive, SW480 rereplic inconclusive, MCF10A rerep inconclusive
COc1ccc(S(=O)(=O)N(C)C)cc1NC(=O)COC(=O)C1CC1	BCR signal inh inconclusive (no result: RORg inh, VP16 counter)
